# A selection: hits, their analogues and other compounds. The true share with any hit is near 2.8%.
# FXN GAA850 act: activators of GAA850 frataxin (FXN) promoter | hit rate 0.56% among 360,000 | activation, % at 6 µM | HEK293 lucGAA850 FXN promoter luciferase reporter, 24 h; percent of 10 µM SAHA response;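 active means activation above the average of all compounds screened plus 3 SD, cutoff fixed separately per campaign, cut at about 7.5% in these data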;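 further: 0% = DMSO wells and 100% = 10 µM SAHA wells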
# Wnt bcat act: Wnt/beta-catenin pathway activation. AID 743398. Wnt/beta-catenin reporter cell assay, activator, plate reader. hit rate 1.2% among 300,000. activation, % at 9.35 µM; in the data active means activation above about 30%, passing the limit was not always enough;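 further: 0% = neutral control wells and 100% = positive control wells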
# MITF TRPM1 HTS: activators of MITF-driven TRPM1 promoter activity in SK-MEL-5 cells; AID 588334; SK-MEL-5 TRPM1-promoter luciferase, 24 h; % of positive control, neutral wells = 0; activation, % at 12.5 µM; hit rate 0.75% among 300,000;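 active means mean activation of at least 80% with every replicate also reaching 80%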;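 further: 0% = neutral control wells and 100% = parthenolide positive control wells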
# esBAF inh: SWI/SNF esBAF complex inhibition; mouse ES cells, Bmi1-luciferase knock-in reporter, 24 h; 100% = twice the neutral-well signal; reporter increase, % at 12.5 µM; hit rate 2% among 350,000; AID 602393; in the data active means activation above about 40%;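 further: 0% = median of the plate's neutral control wells and 100% = double that signal; a rise in the Bmi1 reporter signal indicates esBAF inhibition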
# GAA30 counter: GAA30 FXN promoter activation counter-screen | shares compounds with FXN GAA850 act | HEK293 lucGAA30 FXN promoter luciferase, 24 h; DMSO = 0%, 5 µM ipriflavone = 100% | activation, % at 6 µM | hit rate 66% among 1,900;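 active means mean activation above the mean of solvent-only control wells plus 3 SD, cut at about 22% in these data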;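 further: counterscreen of GAA850 promoter hits where activity marks nonselective or luminescence artifacts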
# GAA850 confirm: confirmation of GAA850 frataxin (FXN) promoter activators; shares compounds with FXN GAA850 act; HEK293 lucGAA850 FXN promoter luciferase reporter, 24 h; 100% = activation by SAHA; activation, % at 6 µM; hit rate 86% among 1,900;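 active means mean activation above a set limit taken from the primary screen, cut at about 8% in these data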;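 further: 0% = DMSO wells and 100% = 10 µM SAHA wells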
# Ring1 derepress: esBAF inhibition confirmed by Ring1 de-repression | shares compounds with esBAF inh | mouse ESC E14, Ring1 mRNA RT-qPCR fold change | fold change at 33 µM | 550 tested, under 10 active | AID 743176;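 active means Ring1 gene expression raised more than 2-fold over untreated cells in both replicates at either tested dose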;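 further: Ring1 transcript normalised to actin housekeeping signal by TaqMan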
# Fgf4 repress: confirmation of esBAF inhibitors: Fgf4 repression in mouse ESCs; Fgf4 expression fold change at 33 µM; shares compounds with esBAF inh; mouse ESC E14, Fgf4 mRNA qPCR fold change; stronger effect = lower value; hit rate 4% among 550;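 active means Fgf4 expression under 0.8 fold of control in both repeat measurements at one or both tested doses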;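 further: Fgf4 transcript normalised to actin in duplex TaqMan qPCR; cells exposed to compound for 24 h before lysis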
# Bmi1 derepress: confirmation of esBAF inhibitors: Bmi1 de-repression in mouse ESCs | mouse ESE14 ES cells, Bmi1 mRNA qPCR fold; stronger effect = higher value | fold change at 33 µM | AID 743180 | 550 tested, under 10 active | shares compounds with esBAF inh;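 active means Bmi1 expression fold change above 6 at either tested concentration, seen in replicate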
# A549 tox SP: A549 cell cytotoxicity. shares compounds with esBAF inh. plate reader. cell viability change % (negative = cytotoxic), % at 25 µM, hits read low. 550 tested, under 10 active; call rule not given here
# HepG2 tox SP: HepG2 cell cytotoxicity at single point; shares compounds with esBAF inh; plate reader; stronger effect = lower value; activity change, negative = inhibition, % at 25 µM; hit rate 4% among 550; AID 743189; in the data active means activity change below about -50%
# HEK293 cytotox SP: HEK293 cell cytotoxicity at single point; shares compounds with esBAF inh; plate reader; activity change, negative = inhibition, % at 25 µM, hits read low; hit rate 3% among 550; AID 743190; in the data active means activity change below about -38%, passing the limit was not always enough
# Numbers without * were called inactive; x = no result shown; ! = not active in a repeat.
SMILES,FXN GAA850 act,Wnt bcat act,MITF TRPM1 HTS,esBAF inh,GAA30 counter,GAA850 confirm,others
O=C1Nc2ccccc2/C1=C/c1cnc[nH]1,2,4,-17,17,x,x,
CCN(CC)c1ccc(N=Cc2c(O)n(CCC3=CCCCC3)c(=O)[nH]c2=O)cc1,4,x,x,-3,x,x,
Oc1cc(O)cc(/C=C/c2ccc(O)cc2O)c1,1,x,94*,-7,x,x,
CCCNC(=O)[C@@H]1[C@@H](CO)[C@@H]2Cn3c(cccc3=O)[C@H]1N2CCC,x,x,x,5,x,x,
COC(=O)[C@@H]1[C@@H](CO)[C@@H]2Cn3c(ccc(-c4ccccc4F)c3=O)[C@H]1N2Cc1ccccc1,x,x,x,-4,x,x,
CN1C(=O)c2ccccc2NC(=O)[C@]12O[C@@H]2c1ccccc1,13*,-4,8,16,20,5,
Cc1ccc(OC(=O)N(C)C[C@@H]2OCc3ccccc3-c3c(n(C)c4ccccc34)C(=O)N([C@H](C)CO)C[C@H]2C)cc1,x,-4,x,x,x,x,
COC(=O)[C@@H]1[C@@H](CO)[C@@H]2Cn3c(ccc(-c4cccc(F)c4)c3=O)[C@H]1N2Cc1ccccc1,x,x,x,4,x,x,
O=C(O)[C@H]1[C@H](CO)[C@H]2Cn3c(ccc(-c4ccncc4)c3=O)[C@@H]1N2C(=O)C1CC1,x,x,x,-7,x,x,
Cn1cccc1/C=C1\C(=O)NC(=O)N(Cc2ccccc2)C1=O,8.0*,10,-23,x,-7,24*,
COC(=O)[C@@H]1[C@@H](C(=O)OC)C2(c3ccccc3-c3ccccc32)N(c2ccc(Cl)cc2)N1C#N,13*,x,-93,x,-96,-19,
CN(C)[C@@H]1C(=O)C(C(N)=O)=C(O)[C@@]2(O)C(=O)C3=C(O)c4c(O)cccc4[C@@](C)(O)C3[C@H](O)C12 (stereo not given in full),15*!,1,-9,-1,28*,9.1*,
COC(=O)C[C@]1(C(=O)OC)CN(C#N)N(c2ccc(Cl)cc2)C12c1ccccc1-c1ccccc12,-15,-22,-95,x,x,x,
COc1ccc(OC(=O)N(C)C[C@@H]2OCc3ccccc3-c3c(n(C)c4ccccc34)C(=O)N([C@H](C)CO)C[C@@H]2C)cc1,12*,-2,x,-1,18,9.1*,
CN(C)C(=S)SSC(=S)N(C)C,27*,-2,-55,2,-118,-34,
C/C=C/c1ccc([C@@H]2[C@H](CO)N3CCCCN(C(=O)Cc4ccncc4)C[C@@H]23)cc1,x,x,x,-5,x,x,
Cc1cccc(S(=O)(=O)N2[C@@H]3Cn4c(ccc(-c5ccccc5)c4=O)[C@H]2[C@@H](C(=O)O)[C@@H]3CO)c1,x,x,x,1,x,x,
CCC(=NC(C)c1ccccc1)c1c(O)[nH]c(=O)[nH]c1=O (stereo not given),8.5*,0,23,-11,16,10*,
COC(=O)[C@@H]1[C@@H](CO)[C@@H]2Cn3c(ccc(-c4ccncc4)c3=O)[C@H]1N2CCc1ccccc1,x,x,x,0,x,x,
O=c1cccc2n1CC1CC2CN(Cc2c(Cl)cccc2Cl)C1 (stereo not given),1,x,1,2,x,x,
Cc1cc(C)cc(N2C(=O)NC(=O)/C(=C\C=C\c3ccco3)C2=O)c1,8.9*,10,-94,2,-49,-10,
CCN1C(=O)C(=Cc2ccc(C)s2)C(=O)N(CC)C1=S,9.0*,6,8,x,79*,45*,
CN(C)C(=O)[C@@H]1[C@@H](CO)[C@@H]2Cn3c(cccc3=O)[C@H]1N2CC1CC1,x,x,x,-2,x,x,
O=C(Cc1ccncc1)N1CCCCN2[C@H](CO)[C@@H](c3ccc(C#Cc4ccccc4F)cc3)[C@@H]2C1,x,x,x,13,x,x,
COC(=O)C[C@H]1CC[C@@H]2NC[C@H](O)COC[C@H]2O1,x,x,x,0,x,x,
SMILES,FXN GAA850 act,Wnt bcat act,MITF TRPM1 HTS,esBAF inh,GAA30 counter,GAA850 confirm,others
O=c1[nH]cnc2nc(-c3ccc(N(CCCl)CCCl)cc3)[nH]c12,9.0*,10,61,74*,91*,56*,Ring1 derepress=1.1;Fgf4 repress=0.89;Bmi1 derepress=2.4;A549 tox SP=-54*;HepG2 tox SP=8;HEK293 cytotox SP=-37*
CC(C)c1ccc(N2C(=O)NC(=O)/C(=C/C=C/c3ccco3)C2=O)cc1,8.7*,3,-99,x,3,20*,
COC(=O)[C@H]1[C@H](CO)[C@H]2Cn3c(ccc(-c4ccccc4OC)c3=O)[C@@H]1N2Cc1ccccc1,x,x,x,3,x,x,
COc1ccc(C#Cc2ccc([C@H]3[C@@H](CO)N4CCCCN(C(=O)Cc5ccccc5)C[C@@H]34)cc2)cc1,x,x,x,-7,x,x,
CN(C)[C@@H]1C(=O)C(C(N)=O)=C(O)[C@@]2(O)C(=O)C3=C(O)c4c(O)ccc(Cl)c4[C@@](C)(O)C3C[C@@H]12 (stereo not given in full),14*,2,-38,17,6,1,
COc1ccc2c(c1)/C(=C/c1cnc[nH]1)C(=O)N2,43*,13,-34,52*,116*,76*,
CN(C)c1ccc(N=Cc2c(O)n(CCC3=CCCCC3)c(=O)[nH]c2=O)cc1,25*,x,x,0,2,6,
O=c1cccc2n1CC1CC2CN(c2nc(N3CCCCC3)nc(N3CCCCC3)n2)C1 (stereo not given),11*,0,7,x,32*,12*,
CCNC(=O)C1OC(n2cnc3c(N)ncnc32)C(O)C1O (stereo not given),10*,x,13,-13,18,26*,
C=CCNC(=O)c1c(N)n(Cc2ccco2)c2nc3ccccc3nc12,9.6*,-5,-22,-9,17,8.6*,
COc1ccc(/C=N/N=C(/N)N[N+](=O)[O-])c(OC)c1,9.7*,1,x,13,75*,26*,
Cc1ccc(N2C(=O)NC(=O)/C(=C/C=C/c3ccco3)C2=O)cc1,5,x,-73,x,x,x,

# Assay outcomes (PubChem BioAssay)
